Assay outcomes (PubChem)
HP1b binding inh: inhibitors of HP1-beta chromodomain binding to methylated histone tails; P83916; AlphaScreen HP1-beta / biotin-H3K9me3 peptide binding; Potency, µM (top dose mostly 114 µM), actives largely listed as inhibitors; 0.56% of 390,000 active; note: nearly all actives have a fitted effect of over 70% in size
Target sequence (P83916 whole entry, looked up): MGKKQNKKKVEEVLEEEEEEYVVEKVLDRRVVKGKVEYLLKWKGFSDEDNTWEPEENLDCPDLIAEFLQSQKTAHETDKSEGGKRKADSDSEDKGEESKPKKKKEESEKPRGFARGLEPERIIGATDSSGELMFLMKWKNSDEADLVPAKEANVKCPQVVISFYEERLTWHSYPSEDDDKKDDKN
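Compound inhibition of the preformed complex between 50 nM HP1-beta and 50 nM biotinylated H3K9me3 peptide was read by AlphaScreen. Buffer was PBS pH 7.4 with 0.01% Tween-20. Incubations ran 30 min at room temperature, with 10 ug/mL donor/acceptor beads.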
GLS inhibitor: blocks human kidney-isoform glutaminase activity. O94925. GLS enzymatic activity, qHTS titration. Potency, µM (titrated, usually from 45.5 µM), actives largely listed as inhibitors. 0.21% of 410,000 active. AID 624170
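Glutamate formation by hKGA was monitored fluorometrically using coupled glutamate oxidase, HRP and Amplex Red. Substrate was added as 1 mM L-glutamine solution; incubation was 30 min at RT after an initial read.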
G9a block: inhibitors of human histone lysine methyltransferase G9a; Potency, µM (doses to about 102 µM), actives largely listed as inhibitors; G9a H3K9 monomethylation, AlphaScreen, 2 h; Q96KQ7; 8.8% of 350,000 active; note: nearly all actives have a fitted effect of over 75% in size
Target sequence (Q96KQ7 913-1193 limits assumed): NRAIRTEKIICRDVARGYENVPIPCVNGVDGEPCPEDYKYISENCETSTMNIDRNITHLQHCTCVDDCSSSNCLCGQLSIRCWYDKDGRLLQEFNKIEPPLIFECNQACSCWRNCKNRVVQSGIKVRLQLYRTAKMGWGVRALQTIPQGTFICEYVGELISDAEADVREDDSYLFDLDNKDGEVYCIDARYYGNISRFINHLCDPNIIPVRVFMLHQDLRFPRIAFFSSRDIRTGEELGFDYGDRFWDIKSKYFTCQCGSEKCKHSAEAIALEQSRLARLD
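Using a bead-based AlphaScreen, monomethylated H3K9 product from 2 h room-temperature reactions (G9a 20 nM, peptide 500 nM, SAM 20 uM) was detected with 0.5 ug/mL rabbit anti-H3K9me1 antibody.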
JMJD2A Tudor: inhibitors of human JMJD2A Tudor domain; O75164; AlphaScreen JMJD2A-Tudor / H3K4me3 peptide binding; Potency, µM (highest dose often 114 µM), most hits filed as inhibitors; 4.4% of 390,000 active; AID 504339; note: nearly all actives have a fitted effect of over 50% in size
BAZ2B block: BAZ2B (human) inhibition; 4.4% of 360,000 active; Potency, µM (series often up to 114 µM), hits mostly inhibitors; Q9UIF8; AID 504333; AlphaScreen BAZ2B-H3K14Ac peptide displacement; note: nearly all actives have a fitted effect of over 60% in size
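Complex of BAZ2B and biotin-H3K14Ac (50 nM apiece) forms over 30 min at RT, then faces library compounds up to 110 uM for another 30 min; AlphaScreen beads added, 20 min dark incubation, luminescence read.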
Hits are given with their value; - = inactive; ? = inconclusive; . = not tested or not shown; [ ] = another dose, or the depositor's remark. Rows were chosen to be rich in hits. Some 10% of all compounds tested hit in one or more screens of this group. Calls come from the whole dose curve; as a rule, active = well fitted curve in the direction sought with a large enough effect; inconclusive = small, poorly fitted or top-dose-only effect, or another doubt; inactive = no such curve, though single readings can be large; an effect the other way counts as inactive or inconclusive.

SMILES	HP1b binding inh	GLS inhibitor	G9a block	JMJD2A Tudor	BAZ2B block
CCC(=O)Nc1ccc2c(c1)nc1n2CCN(C2CCCCC2)C1	-	-	?	-	?
CN(C)CCOC(=O)C12CC3CC(C1)CC(C(=O)OCCN(C)C)(C3)C2	-	-	56µM	-	-
COCCN1C(=O)Cc2c1nc(N)c1c(N)nc(N3CCN(c4ccc(F)cc4)CC3)c(C#N)c21	-	-	35µM	-	-
COC(=O)c1cc(C(C)=O)n2ccccc12	-	-	-	-[11.4 µM]	50µM
COc1cc(C2NC(=O)NC(C)=C2[N+](=O)[O-])cc(OC)c1OC (centres undefined)	-	-	-	-[11.4 µM]	-
CCCN(C(=O)CSCc1ccc(C)cc1)c1c(N)n(Cc2ccccc2)c(=O)[nH]c1=O	.	-	.	.	.
CN1CCC2(CC1)N=C(c1ccc(F)cc1)C(=S)N2C(=O)c1ccc(C(C)(C)C)cc1	31.6µM	-	10µM	31.6µM	35.5µM
Cc1c(NC(=O)C(C)OC(=O)c2cccc([N+](=O)[O-])c2)c(=O)n(-c2ccccc2)n1C (centres undefined)	-	-	-	-	-
CCCN1C(=O)/C(=C\c2nc3ccccc3c(=O)[nH]2)c2ccccc21	-	-	32µM	-	?
Cc1ccccc1NC(=O)c1c(C)oc2ccc(O)c(CN3CCC(C)CC3)c12	-	-	-	-	-
CN(C)S(=O)(=O)c1ccc2c(c1)Cc1cc(S(=O)(=O)N(C)C)ccc1-2	-	-	-	-	-
NC(CCc1ccccc1)c1csc(NC(=O)NCC2CCCCC2)n1 (centres undefined)	.	-	.	.	.
COc1ccc(C2CC(=O)Nc3c2c(C)nn3-c2nncc(-c3ccc(C)cc3)n2)c(OC)c1OC (centres undefined)	-	-	-	-	?
CC1CCCN(C(=O)/C(=C/c2ccco2)NC(=O)c2ccccc2)C1 (centres undefined)	-	-	45µM	-	-
N#CC1=C(N)C(C#N)(C#N)[C@H](c2cccnc2)[C@H]2CN(C(=O)OCc3ccccc3)CC=C12	-	-	50.1µM	-	-
CN(C)c1ccc(C(=O)Nc2ccc(S(=O)(=O)NC3=NCCCCC3)cc2)cc1	-	-	?	-	-
CCN(CC)CCCn1c2c(c(SCC(=O)Nc3ccc(C)c(F)c3)nc1=O)CCC2	-	-	56.2µM	-	-
Oc1ccc2ccccc2c1C=NC1CCCCC1	-	-	8.9µM	-	?
COC(=O)c1sc(S(=O)(=O)Nc2c(C)nn(C)c2C)c(C(=O)OC)c1C	-	-	56.2µM	-	-
CS(=O)(=O)N1CCN(c2ccccc2NC(=O)c2ccc(-c3ccc(Cl)cc3Cl)o2)CC1	-	-	-[12.7 µM]	-	-
Clc1ccc(CSc2nnc(-c3cccnc3)n2Cc2ccco2)c(Cl)c1	-	-	35µM	-	-
CCc1ccc(Cn2c(CNS(=O)(=O)c3ccc4c(c3)CCCC4)nc3cccnc32)cc1	-	-	-	-	-
O=C1C(F)=CC(COC(c2ccccc2)(c2ccccc2)c2ccccc2)OC1n1cc(F)c(=O)[nH]c1=O (centres undefined)	-	?	.	50µM	.
Cc1ccccc1NC(=O)CN1C(=O)C2C3CC(C(Br)C3Br)C2C1=O (centres undefined)	?	-	5µM	?	-
CCc1ccccc1N1CC(c2nnc(NC(=O)c3ccco3)s2)CC1=O (centres undefined)	-	-	-	-	-
SMILES	HP1b binding inh	GLS inhibitor	G9a block	JMJD2A Tudor	BAZ2B block
Cc1ccc2[nH]c(=O)c(CN(Cc3nnnn3Cc3ccccc3)C3CCCC3)cc2c1	-	-	8.91µM	-	-
CCCCn1c(CN2CCN(c3ccc(OC)cc3)CC2)nc2c1c(=O)[nH]c(=O)n2C	-	-	?	-	-
CN(C)c1ccc(N=Cc2cccn2C)cc1	-	-	8.91µM	50.1µM	20µM
O=C(CSc1nc(-c2ccccc2)nc2ccc(F)cc12)Nc1cccc(C(=O)O)c1	-	-	71µM	?	79µM
Cc1ccc(OCCOCCNC(C)(C)C)c([N+](=O)[O-])c1	-	-	14µM	8.9µM	79µM
Cc1cc(-c2ccc(N=Nc3c(S(=O)(=O)O)cc4cc(S(=O)(=O)O)cc(N)c4c3O)c(C)c2)ccc1N=Nc1c(S(=O)(=O)O)cc2cc(S(=O)(=O)O)cc(N)c2c1O	.	-	?	.	1.4µM
COc1cccc(NC(=O)Cn2c(=O)n(CC(=O)NCc3ccc(C)cc3)c(=O)c3sccc32)c1	-	-	-	-	-
CCN(CC)CCNC(=O)CCc1c(C)nc2c(c(C)nn2-c2ccc(C)c(C)c2)c1C	-	-	-	-	-
Cc1nnc(NCc2ccccc2)c2c1nnn2Cc1ccccc1Cl	-	-	-	-	-
CCCN(C)C[C@H]1OCc2cnnn2CCCC(=O)N([C@H](C)CO)C[C@@H]1C	.	-	.	.	.
N#C/C(=C\c1ccc(N2CCCCC2)o1)C(=O)Nc1cccc(Br)c1	-	?	?	-	-
CCCC(=O)NC(c1cccc([N+](=O)[O-])c1)c1ccc2cccnc2c1O (centres undefined)	.	-	.	.	.
Cc1ccc(C(=O)C[n+]2ccccc2)cc1	-	-	14µM	-	-
Oc1[nH]c2ccccc2c1N=Nc1ccccc1	-	-	-[12.7 µM]	-	?
Cc1noc(C)c1COC(=O)c1cc2c3ccccc3n(C)c2s1	-	-	40µM	-	-
O=C1C(=O)N(CC2CCCO2)C(c2ccccc2[N+](=O)[O-])/C1=C(/O)c1ccccc1 (centres undefined)	-	-	32µM	-	?
Clc1cccc(CSc2nnc(-c3cccnc3)n2Cc2ccco2)c1	-	-	?	-	-
CCCc1cc(SCC(=O)Nc2c(C)n(C)n(-c3ccccc3)c2=O)n2c(nc3ccccc32)c1C#N	-	-	7.9µM	-	-
Cc1cc(C(F)(F)F)nn1CC(=O)Nc1ccc2c(c1)OCO2	-	-	-	-	-
CCCSc1cc(NCCOC(=O)CCC)c([N+](=O)[O-])c2nonc12	-	-	?	-	-
NS(=O)(=O)c1ccc(CCNC(=O)c2ccc(C(=O)c3ccccc3)cc2)cc1	-	-	-	-	-
O=[N+]([O-])c1cccc2ccc(/C=C/c3ccc(C(F)(F)F)cc3)nc12	-	-	35.5µM	?	-
O=C(NCc1ccccc1)/C(=C/c1ccccc1)NC(=O)c1ccco1	-	-	-	-	-
Cc1nc(N=Nc2cc(S(=O)(=O)O)c3cc([N+](=O)[O-])cc(S(=O)(=O)O)c3c2)c(COP(=O)(O)O)c(C=O)c1O	.	.	3.55µM	.	.
O=C(Oc1ccccc1C(=S)N1CCOCC1)c1ccc([N+](=O)[O-])cc1[N+](=O)[O-]	?	-	50.1µM	?	?
